# High-throughput results from PubChem BioAssay.
# Vaccinia mCherry = qHTS for Stage-Specific Inhibitors of Vaccinia Orthopoxvirus: mCherry Reporter Primary qHTS. Vaccinia virus mCherry reporter infection, fluorescence. Potency, µM (doses to about 36.5 µM), for inactives: at the highest dose activity change, negative = inhibition, usual class: inhibitors. 310,000 tested, 0.63% active; calls by dose curve; tested in A549 cells; note: nearly all actives have a fitted effect of over 35% in size
# HCV inhibitor = qHTS Assay for Inhibitors of Hepatitis C Virus (HCV); Huh7.5.1 HCVcc-Cre infection, luciferase reporter, 44 h; Potency, µM (series often up to 41.8 µM), without a hit: at the top dose activity change, negative = inhibition, actives largely listed as inhibitors; 340,000 tested, 3.4% active; active = well fitted inhibition curve with a large enough effect; inconclusive = small, poorly fitted or top-dose-only effect, or another doubt; inactive = no such curve, though single readings can be large or run the other way
#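 Infectious HCV cell culture screen: compound-treated cells (1,000/well, pre-plated 4 h) are infected with HCVcc-Cre at roughly 0.5 moi and grown 44 h. Infection is quantified by luciferase signal after 15 min substrate incubation at room temperature.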
# Vaccinia Venus = qHTS for Stage-Specific Inhibitors of Vaccinia Orthopoxvirus: Venus Reporter Primary qHTS; Vaccinia virus Venus reporter expression, fluorescence; Potency, µM (series often up to 36.5 µM), for the others: at the top dose activity change, negative = inhibition, actives largely listed as inhibitors; 330,000 tested, 0.46% active; AID 720580, 2013; calls by dose curve; tested in A549 cells; note: nearly all actives have a fitted effect of over 30% in size
# * = called active by the depositor; i = inactive; ? = inconclusive; / = not tested or not shown; [ ] = remark or other dose. A selection: hits, their analogues and other compounds. The true share with any hit is near 3.3%. % is set by controls: 0 for no effect and ±100 for the full control effect; potency is the fitted concentration of half-maximal effect.
SMILES,Vaccinia mCherry,HCV inhibitor,Vaccinia Venus
CCOCCCN(C)C1CCN(C(=O)c2oc3ccccc3c2NC(=O)Cc2ccc([N+](=O)[O-])cc2)CC1,i,-27.5%,-17.2%
CC1(c2ccc(Cl)cc2)CC(C)(C)N(C(=O)c2cccc(F)c2)c2ccccc21 (stereo not drawn),-13.7%,/,-14.4%
Cc1ccc(-c2nnc(-c3ccccc3)c(N3CCOCC3)n2)cc1,/,11.2µM*,/
Cc1cc(C)cc(-n2c(C)cc(/C=N/NC(=O)c3ccncc3)c2C)c1,-15.3%,-14.6%,-13.0%
COc1cccc(N2CCN(S(=O)(=O)c3ccc4ccccc4c3)CC2)c1,-10.7%,22.4µM*,-17.5%
COCCOC1CCN(C(=O)c2cc(COc3ccc(-n4cncn4)cc3)on2)CC1,-12.6%,-0.2%,-0.8%
CC(=O)c1ccc(S(=O)(=O)Nc2cccc(-c3ccc(N4CCCCCC4)nn3)c2)cc1,-14.6%,/,-15.1%
Cc1ncc2c(c1CNC(=O)c1ccc3c(c1)OCO3)CCN(C(=O)c1cccc(-n3cccn3)c1)C2,-8.1%,/,-2.5%
COc1ccccc1NCC(O)COc1ccc(C(C)(C)C)cc1 (stereo not drawn),-20.9%,?,-24.8%
COc1cc2c(cc1OC)[C@@H]1C(=O)c3ccc(OC)c(CC=C(C)C)c3OC1CO2 (stereo partly drawn),-17.3%,/,-17.9%
COc1ccc(-c2csc(NC(=O)c3ccccc3NS(=O)(=O)c3ccc(F)c(F)c3)n2)cc1,?,2.82µM*,?
Cn1nnnc1SCCCNCc1ccccc1OCc1ccccc1Cl,-17.5%[7.34 µM],/,-20.5%[7.34 µM]
Cc1cc(=O)[nH]c(N=N/C(=N/Nc2ccc(O)cc2)c2ccccc2)n1,-18.6%[1.46 µM],6.3%,-12.3%
COc1ccc(-n2c(=O)c3c4c(sc3n(CC(=O)NCc3ccco3)c2=O)CCC4)c(OC)c1,/,12.6µM*,/
CC(=O)c1cc2ccc(O)cc2oc1=O,/,16.3%,/
O=C(CN1CCC(C(=O)c2ccc(F)cc2)CC1)Nc1ccc(F)cc1,?,10µM*,?
COc1ccc(NC(=O)CSc2nnc3c(n2)[nH]c2ccc(S(=O)(=O)N(C)C)cc23)c(OC)c1,-20.2%,/,-20.1%
CN1CCN(C2=C(NS(=O)(=O)c3ccccc3)C(=O)c3ccccc3C2=O)CC1,/,-15.6%,/
C[n+]1ccccc1/C=C1\Sc2ccccc2N1CCO,-12.9%,?,-6.2%
CCOCCn1c(CN(C)Cc2ccccc2)nc2c1c(=O)n(C)c(=O)n2C,i,-24.1%,-11.9%
CCOC(=O)c1c(NC(=O)CSc2nnc(-c3c[nH]c4ccccc34)n2CCOC)sc2c1CCCCC2,?,6.31µM*,?
Cc1cc(C)cc(NC(=O)C2CCCN(C(=O)c3cnn(-c4ccccc4)c3-n3cccc3)C2)c1 (stereo not drawn),-27.7%,/,-18.2%
COCCN(C(=O)Cc1coc2cc(C)c(C)cc12)c1c(N)n(Cc2ccccc2)c(=O)[nH]c1=O,-22.4%,-1.8%,-16.0%
CCOC(=O)c1cccc(NC(=O)c2ccc3c(c2)OCO3)c1,-22.1%,?,-26.0%
COc1cc(C)c(NC(=O)c2cc(C3CC3)nc3c2cnn3C(C)C)cc1OC,/,5.01µM*,/
SMILES,Vaccinia mCherry,HCV inhibitor,Vaccinia Venus
CCCCC(CC)CNC(=O)CCCn1c(=O)[nH]c2ccsc2c1=O (stereo not drawn),-7.6%,/,-5.1%
CN(CC(=O)Nc1ccc(Cl)c(C(F)(F)F)c1)C(=O)C1CCC1,-9.2%,?,-16.6%
Cc1ccc(C)c(NC(=O)CN(C)C(=O)c2cccc(S(=O)(=O)N3CCCC3)c2)c1,-13.4%,-3.3%,-4.0%
O=C(c1cc2c(=O)oc3ccccc3c2s1)N1CCN(c2cccc(Cl)c2)CC1,4.1%,/,-5.5%
COc1ccc(-c2csc(N(CCCN3CCOCC3)C(=O)c3ccco3)n2)cc1,/,10µM*,/
Cc1cc(Nc2ccccc2)n(-c2ccccc2)n1,/,?,-1.1%
O=C(CC1(c2cccc(F)c2)CC(=O)N(Cc2cccnc2)C1=O)N1CCCCCCC1 (stereo not drawn),-11.3%,/,-6.7%
COc1ccccc1OCCNC(=O)C1CC(=O)N(Cc2ccc(C)cc2)C1 (stereo not drawn),-9.7%,5.5%,-17.0%
CCc1ccc(C(=O)CN2C(=O)NC3(CCCCCC3)C2=O)cc1,-28.6%,11.2µM*,-7.2%
CCCCn1c(CN2CCN(c3ccccc3)CC2)nc2c1c(=O)n(C)c(=O)n2C,?,7.08µM*,?
CC1CCCN(CCOc2ccc3ccccc3c2Br)C1 (stereo not drawn),-22.7%,11.2µM*,-22.5%
COc1ccccc1CN(Cc1cc2cc(C)ccc2[nH]c1=O)Cc1nnnn1Cc1ccco1,/,12.6µM*,?
COC(=O)c1ccccc1NC(=O)/C=C/c1cc(OC)c(OC)c(OC)c1,/,5.01µM*,0.9%
COc1ccc(NC(=O)CCCS(=O)(=O)c2nc(-c3ccc(OC)c(OC)c3)cc(C(F)(F)F)n2)cc1OC,-18.8%[7.34 µM],/,-12.4%[7.34 µM]
O=C(N/N=C/c1ccc(Sc2nc3ccccc3[nH]2)o1)c1ccncc1,-2.2%,9.8%,-9.2%
O=C(Nc1ccc(CN2CCCCC2)cc1)c1sc2ccccc2c1Cl,i,11.2µM*,-9.8%
O=[N+]([O-])c1ccc(NCCCN2CCOCC2)c([N+](=O)[O-])c1,-11.8%,1.3%,33.7%
COc1ccc(-c2csc(N(C)C(=O)c3ccco3)n2)cc1,-18.8%,5.1%,-5.8%
CCOc1ccc(NC(=O)c2ccc3c(=O)n4c(nc3c2)CCCCC4)cc1,-4.6%,11.2µM*,?
CCC1(C)SC(NC(C)=O)=NN1C(C)=O (stereo not drawn),-2.9%,-10.6%,-8.5%
Cc1ccc(N=c2oc3cc(O)ccc3cc2C(N)=O)cc1,?,11.2µM*,?
CCN(Cc1ccc2c(c1)OCCO2)C(=O)CN1C(=O)NC2(CCc3ccccc32)C1=O (stereo not drawn),/,2.7%,/
CCC(C)C(=O)OC1C2CC3=C4CC(=O)OC(c5ccoc5)[C@]4(C)CCC3[C@@](C)(C2=O)C(CC(=O)OC)C1(C)C (stereo partly drawn),-8.7%,/,-3.3%
O=C(NNc1c2ccccc2nc2ccccc12)c1ccccc1O,?,8.91µM*,-28.7%
CCN([C@H](CO)CC(C)C)S(=O)(=O)c1ccccc1,-26.8%,31.2%,-9.6%
SMILES,Vaccinia mCherry,HCV inhibitor,Vaccinia Venus
COCCSc1ccccc1C(=O)Nc1cc([N+](=O)[O-])ccc1OC,-5.9%,7.94µM*,-11.5%
O=C1CN(C(=O)c2ccc(S(=O)(=O)N3CCCCC3)cc2)C(c2ccc(F)cc2)c2cc(Cl)ccc2N1 (stereo not drawn),-17.1%,/,-10.0%
COc1ccc(-c2nc(N/N=C(\C)c3ccc(O)cc3)c3ccccc3n2)cc1,/,10µM*,/
CC1(Cc2ccc(Cl)cc2)C(=O)Nc2c(Cl)cccc21 (stereo not drawn),-9.3%,/,-0.6%
Cn1c(SCC(=O)NCc2ccco2)nnc1-c1cccc(NC(=O)c2ccccc2)c1,-0.6%,/,-12.8%
CCOCCCNC(=O)C(=O)Nc1c2c(nn1-c1ccc(OC)cc1)CSC2,1.6%,/,-5.0%
COc1ccc(/C=C/c2cccc[n+]2C)c(O)c1,/,8.91µM*,/
